Data published in publication PMC7862700, “An all-to-all approach to the identification of sequence-specific readers for epigenetic DNA modifications on cytosine”.

Tests used:
Assay in all cases: DAPPL (digital affinity profiling via proximity ligation, sequencing); 10 mM Tris-HCl pH 7.5, 50 mM NaCl, 1 mM DTT, 4% glycerol, room temperature, 30 min; GST-TFs on glutathione beads, 16-mer random dsDNA library, 0.1% formaldehyde crosslink after washing; high values mean tight binding
Conditions in all cases: protein: recombinant; tags: N-terminal GST; dsDNA, one strand shown
[1] = biological target: T1, FLI1 (Homo sapiens, UniProt Q01543 1-452)
T1 sequence: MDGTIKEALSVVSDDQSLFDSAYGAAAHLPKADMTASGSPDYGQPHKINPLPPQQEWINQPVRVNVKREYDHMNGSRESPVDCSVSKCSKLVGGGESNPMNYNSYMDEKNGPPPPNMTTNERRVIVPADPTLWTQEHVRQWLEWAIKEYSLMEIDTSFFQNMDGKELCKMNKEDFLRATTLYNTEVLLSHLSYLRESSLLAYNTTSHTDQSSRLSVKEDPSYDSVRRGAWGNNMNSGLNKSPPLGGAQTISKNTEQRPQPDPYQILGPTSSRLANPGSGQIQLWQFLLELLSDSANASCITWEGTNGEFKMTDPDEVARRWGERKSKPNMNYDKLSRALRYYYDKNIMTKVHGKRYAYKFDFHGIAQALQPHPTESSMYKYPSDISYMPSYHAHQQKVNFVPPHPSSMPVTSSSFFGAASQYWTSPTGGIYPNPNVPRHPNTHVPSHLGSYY
In short: (§1)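 Sequencing on an Illumina NextSeq500 followed washing, crosslinking with 0.1% formaldehyde, proximity ligation (BsaI/T4 ligase, 1 h, 37 °C) and PCR amplification of pools that had been incubated for 30 min at room temperature with 200 nmole of a random double-stranded 16-mer DNA library in Tris/NaCl/DTT/glycerol buffer. Each pool held DNA-barcoded human transcription factors, expressed in yeast as GST fusions and captured on glutathione beads, plus a tag-only sample. Binding signal is a hexamer's read frequency for a factor divided by its frequency in the tag-only sample.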

[2] = biological target: T2, ELK1 (Homo sapiens, UniProt P19419 1-428)
T2 sequence: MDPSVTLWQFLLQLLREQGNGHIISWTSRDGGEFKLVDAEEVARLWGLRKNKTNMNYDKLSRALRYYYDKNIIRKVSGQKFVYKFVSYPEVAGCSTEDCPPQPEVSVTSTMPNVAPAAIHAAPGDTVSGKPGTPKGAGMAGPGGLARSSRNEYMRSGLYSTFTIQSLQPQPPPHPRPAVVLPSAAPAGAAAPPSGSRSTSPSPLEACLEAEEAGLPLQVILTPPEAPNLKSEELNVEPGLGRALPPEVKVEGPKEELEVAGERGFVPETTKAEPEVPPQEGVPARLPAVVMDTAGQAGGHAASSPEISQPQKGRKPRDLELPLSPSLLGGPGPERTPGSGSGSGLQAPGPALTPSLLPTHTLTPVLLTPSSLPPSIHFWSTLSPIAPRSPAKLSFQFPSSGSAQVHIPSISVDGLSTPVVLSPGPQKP
In short: as §1

[3] = biological target: T3, GABPA (Homo sapiens, UniProt Q06546 1-454)
T3 sequence: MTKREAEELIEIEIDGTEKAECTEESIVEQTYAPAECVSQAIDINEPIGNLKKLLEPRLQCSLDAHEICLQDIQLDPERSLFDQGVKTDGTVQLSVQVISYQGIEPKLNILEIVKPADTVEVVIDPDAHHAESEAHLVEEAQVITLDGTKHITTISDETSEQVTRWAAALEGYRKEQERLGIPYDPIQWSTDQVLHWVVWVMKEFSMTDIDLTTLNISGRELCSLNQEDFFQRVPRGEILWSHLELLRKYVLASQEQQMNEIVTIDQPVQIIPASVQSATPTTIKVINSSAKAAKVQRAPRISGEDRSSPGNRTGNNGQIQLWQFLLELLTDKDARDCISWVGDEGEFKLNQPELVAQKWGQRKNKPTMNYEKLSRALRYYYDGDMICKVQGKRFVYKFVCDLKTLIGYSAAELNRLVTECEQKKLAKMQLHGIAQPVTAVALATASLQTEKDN
In short: as §1

[4] = biological target: T4, ERG (Homo sapiens, UniProt P11308 1-479)
T4 sequence: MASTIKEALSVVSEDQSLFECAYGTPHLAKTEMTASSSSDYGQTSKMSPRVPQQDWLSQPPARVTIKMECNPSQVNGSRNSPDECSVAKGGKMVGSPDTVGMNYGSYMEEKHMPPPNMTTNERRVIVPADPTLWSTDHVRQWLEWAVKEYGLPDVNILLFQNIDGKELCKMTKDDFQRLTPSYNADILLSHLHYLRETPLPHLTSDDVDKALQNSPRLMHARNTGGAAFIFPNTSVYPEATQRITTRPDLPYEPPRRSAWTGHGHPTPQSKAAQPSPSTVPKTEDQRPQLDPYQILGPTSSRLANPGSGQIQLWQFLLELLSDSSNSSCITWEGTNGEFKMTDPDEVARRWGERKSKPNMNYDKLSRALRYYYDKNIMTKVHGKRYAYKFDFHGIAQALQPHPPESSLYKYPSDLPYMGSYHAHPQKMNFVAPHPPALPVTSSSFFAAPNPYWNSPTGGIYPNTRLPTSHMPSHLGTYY
In short: as §1

[5] = biological target: ELF1 (Homo sapiens, UniProt P32519 1-619)
In short: as §1

[6] = biological target: T5, EHF (Homo sapiens, UniProt Q9NZC4 1-300)
T5 sequence: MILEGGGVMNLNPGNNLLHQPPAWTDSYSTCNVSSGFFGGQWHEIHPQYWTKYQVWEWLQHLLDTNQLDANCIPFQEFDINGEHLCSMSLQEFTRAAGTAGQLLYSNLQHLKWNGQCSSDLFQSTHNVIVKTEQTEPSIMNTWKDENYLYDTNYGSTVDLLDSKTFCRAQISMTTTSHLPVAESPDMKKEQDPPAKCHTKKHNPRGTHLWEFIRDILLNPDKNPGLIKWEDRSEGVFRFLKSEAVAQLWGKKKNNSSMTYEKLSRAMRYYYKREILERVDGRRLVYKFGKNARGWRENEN
In short: as §1

[7] = biological target: SPI1 (Homo sapiens, UniProt P17947 1-270)
In short: as §1

[8] = biological target: SPIB (Homo sapiens, UniProt Q01892 1-262)
In short: as §1

[9] = biological target: T6, ELK3 (Homo sapiens, UniProt P41970 1-407)
T6 sequence: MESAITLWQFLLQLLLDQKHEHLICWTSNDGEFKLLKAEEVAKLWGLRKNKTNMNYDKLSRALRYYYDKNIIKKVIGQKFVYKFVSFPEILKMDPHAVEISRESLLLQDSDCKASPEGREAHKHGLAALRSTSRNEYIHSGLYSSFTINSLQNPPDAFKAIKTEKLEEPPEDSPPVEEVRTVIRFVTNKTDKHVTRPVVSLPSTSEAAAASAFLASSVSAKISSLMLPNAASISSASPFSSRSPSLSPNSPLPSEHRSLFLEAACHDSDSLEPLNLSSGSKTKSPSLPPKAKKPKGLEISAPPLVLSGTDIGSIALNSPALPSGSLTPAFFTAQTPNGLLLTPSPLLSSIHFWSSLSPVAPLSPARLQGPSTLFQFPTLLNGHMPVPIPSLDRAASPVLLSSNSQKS
In short: as §1

SPIB, sequence (Q01892 whole entry): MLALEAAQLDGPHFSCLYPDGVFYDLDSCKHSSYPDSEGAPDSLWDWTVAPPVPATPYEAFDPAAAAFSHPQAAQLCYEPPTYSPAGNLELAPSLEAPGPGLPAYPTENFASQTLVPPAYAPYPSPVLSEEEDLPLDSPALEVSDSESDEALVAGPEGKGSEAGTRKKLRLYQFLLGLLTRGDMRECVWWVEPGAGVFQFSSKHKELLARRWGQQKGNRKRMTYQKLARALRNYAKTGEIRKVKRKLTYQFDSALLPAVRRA
ELF1, sequence (P32519 whole entry): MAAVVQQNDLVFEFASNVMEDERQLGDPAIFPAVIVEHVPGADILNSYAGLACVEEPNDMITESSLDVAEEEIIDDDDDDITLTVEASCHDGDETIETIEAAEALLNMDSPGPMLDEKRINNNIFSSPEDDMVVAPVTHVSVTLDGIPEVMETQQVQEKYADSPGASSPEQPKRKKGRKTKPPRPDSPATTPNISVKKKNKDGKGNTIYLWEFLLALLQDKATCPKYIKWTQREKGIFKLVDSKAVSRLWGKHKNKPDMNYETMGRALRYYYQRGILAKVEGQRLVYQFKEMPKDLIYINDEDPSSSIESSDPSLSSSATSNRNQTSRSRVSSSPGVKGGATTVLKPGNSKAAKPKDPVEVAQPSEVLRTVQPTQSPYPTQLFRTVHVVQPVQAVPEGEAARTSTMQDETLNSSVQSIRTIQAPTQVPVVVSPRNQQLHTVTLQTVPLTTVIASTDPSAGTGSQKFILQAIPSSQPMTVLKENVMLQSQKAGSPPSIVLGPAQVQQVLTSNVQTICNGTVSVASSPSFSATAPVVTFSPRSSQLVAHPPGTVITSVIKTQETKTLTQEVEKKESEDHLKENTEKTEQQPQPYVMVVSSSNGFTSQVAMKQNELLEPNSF

Q: Which binding signal [1] does the source give for CTTTGT here?
A: 1.34 fold enrichment (6-mer frequency, TF over GST control)

Q: What about the binding signal [2] of the same sequence?
A: 1.3 fold enrichment (6-mer frequency, TF over GST control)

Q: And the binding signal [3]?
A: 1.2 fold enrichment (6-mer frequency, TF over GST control)

Q: And the binding signal [4]?
A: 1.27 fold enrichment (6-mer frequency, TF over GST control)

Q: What about the binding signal [5] of the same sequence?
A: 1.36 fold enrichment (6-mer frequency, TF over GST control)

Q: And the binding signal [6]?
A: 1.48 fold enrichment (6-mer frequency, TF over GST control)

Q: And the binding signal [7]?
A: 1.36 fold enrichment (6-mer frequency, TF over GST control)

Q: And the binding signal [8]?
A: 1.22 fold enrichment (6-mer frequency, TF over GST control)

Q: What about the binding signal [9] of the same sequence?
A: 1.29 fold enrichment (6-mer frequency, TF over GST control)
